From PubChem BioAssay (NCATS)
Records with an inconclusive call do not appear. A call without a number means that no potency is given here. Active and inactive are the calls of the source. Unless noted, the call rests on the fitted dose curve; in most records, active means well fitted curve in the direction sought with a large enough effect; inconclusive means small, poorly fitted or top-dose-only effect, or another doubt; inactive means no such curve, though single readings can be large; an effect the other way counts as inactive or inconclusive.

Columns and labels:
[1] = target: Ferritin light chain (Equus caballus) (UniProt P02791); assay: qHTS Validation Assay for Identification of Novel General Anesthetics (AID 2323); further: series mostly up to about 77 µM
Chain of Ferritin light chain (Equus caballus) (P02791 2-175 limits assumed): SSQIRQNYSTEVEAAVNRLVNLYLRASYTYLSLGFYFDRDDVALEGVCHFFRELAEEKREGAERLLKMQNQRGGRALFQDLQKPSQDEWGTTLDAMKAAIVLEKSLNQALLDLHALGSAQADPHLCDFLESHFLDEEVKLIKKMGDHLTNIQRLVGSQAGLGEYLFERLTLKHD
Outline: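 Apoferritin from horse spleen (10 uM) was mixed with 1-aminoanthracene at 50% saturation in PBS, then compounds were added. After 10 min at room temperature, fluorescence was read (ex 380 nm, em 535 nm) and normalized to free-probe and complex controls.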

[2] = target: ATP-dependent DNA helicase Q1 (Homo sapiens) (UniProt P46063); assay: qHTS Validation Assay for Inhibitors of RecQ-Like Dna Helicase 1 (RECQ1) (AID 2353)
Chain of ATP-dependent DNA helicase Q1 (Homo sapiens) (P46063 whole entry, looked up): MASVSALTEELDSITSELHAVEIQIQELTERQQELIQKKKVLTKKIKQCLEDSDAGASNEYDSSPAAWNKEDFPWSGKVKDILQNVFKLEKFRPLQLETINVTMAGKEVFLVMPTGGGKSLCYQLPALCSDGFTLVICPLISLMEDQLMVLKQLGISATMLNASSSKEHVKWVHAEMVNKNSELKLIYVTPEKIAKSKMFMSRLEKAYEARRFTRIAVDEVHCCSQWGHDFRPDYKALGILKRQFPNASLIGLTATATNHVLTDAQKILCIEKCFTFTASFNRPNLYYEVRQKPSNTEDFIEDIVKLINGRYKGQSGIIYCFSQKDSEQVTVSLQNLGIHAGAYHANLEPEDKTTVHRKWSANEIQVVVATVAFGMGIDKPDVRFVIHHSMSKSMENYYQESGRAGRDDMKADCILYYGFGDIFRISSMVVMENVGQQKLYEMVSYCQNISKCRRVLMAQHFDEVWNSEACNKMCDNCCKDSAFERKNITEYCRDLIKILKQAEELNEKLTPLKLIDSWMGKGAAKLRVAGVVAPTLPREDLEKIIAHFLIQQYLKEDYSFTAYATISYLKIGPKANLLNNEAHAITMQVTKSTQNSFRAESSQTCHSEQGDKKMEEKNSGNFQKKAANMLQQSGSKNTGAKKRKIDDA
Outline: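 50 nM RECQ1T1 preincubated 15 min with compound in Tris pH 8.0 buffer with MgCl2, DTT, Tween-20 and 2.5 ug/ml poly(dI-dC); started with 200 nM TAMRA/BHQ-2 forked duplex and 2 mM ATP. Unwinding read as fluorescence (525/598 nm), two reads 2 h apart.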

[3] = Cytometric Cell-Based qHTS for Inhibitors of the mTORC1 Signaling Pathway in MEF (Tsc2-/-, p53-/-) Cells (AID 2660);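 further: percent of cells above a phospho-rpS6 to PI ratio cutoff in each well; series mostly up to about 38 µM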
Outline: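 Readout: Alexa-488 phospho-rpS6 (Ser235/236) intensity divided by PI intensity, thresholded against 7.5 nM rapamycin wells and reported as % positive cells. PI cell count served as the viability measure. Compound exposure was 24 hrs at 37 degree Celsius.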

[4] = High Content Imaging Cell-Based qHTS for Inhibitors of the mTORC1 Signaling Pathway in MEF (Tsc2-/-, p53-/-) Cells (AID 2666);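 further: percent of cells scored positive for phospho-rpS6 Ser235/236 immunostaining by imaging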
Outline: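 Phospho-rpS6 (Ser235/236) immunofluorescence, normalized and scored as % positive cells using rapamycin and DMSO controls, was read in empty-vector Tsc2-/-, p53-/- MEFs after 24 h compound exposure at 37 C; propidium iodide counted cells.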

[5] = High Content Imaging Cell-Based qHTS for Inhibitors of the mTORC1 Signaling Pathway in MEF Cells (AID 2667);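 further: Tsc2-/- p53-/- MEFs stably re-expressing wild-type Tsc2 exposed 24 h; series mostly up to about 38 µM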
Outline: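 WT MEFs (Tsc2-/-, p53-/- re-expressing Tsc2), in DMEM + 10% FBS, were treated with compound for 24 h at 37 C. Cells were then fixed and stained for phospho-rpS6 Ser235/236 with propidium iodide as cell count. Values are % positive cells, with thresholds set against rapamycin-treated cells.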

[6] = Cytometry Cell-Based qHTS for Inhibitors of the mTORC1 Signaling Pathway in MEF cells (AID 2668);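 further: Tsc2-/- p53-/- mouse embryonic fibroblasts stably re-expressing wild-type Tsc2; percent cells positive for phospho-rpS6 Ser235/236 relative to propidium iodide stain; series mostly up to about 38 µM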
Outline: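 Pathway inhibition in WT Tsc2-rescued Tsc2-/-, p53-/- MEFs is measured as the Alexa-488 phospho-rpS6 to propidium iodide intensity ratio after 24 hrs of compound at 37 degree Celsius. PI-stained cell number gives viability.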

[7] = Validation screen for inhibitors of Lassa infection (AID 463096; calls by dose curve; further: potency means the concentration at half of the fitted maximal effect)
[8] = Validation screen for small molecules that induce DNA re-replication in MCF 10A normal breast cells (AID 463097); further: nearly all actives have a fitted effect of over 60% in size; further: potency means the concentration at half of the fitted maximal effect
Outline: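 DNA re-replication was detected as a rise in nuclei with elevated Hoechst fluorescence after a 48 hr compound exposure of MCF 10A cells at 37 C.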

[9] = target: Ubiquitin carboxyl-terminal hydrolase 2 (Homo sapiens) (UniProt O75604); assay: qHTS Validation Assay for Inhibitors of Ubiquitin-specific Protease USP2a Using CHOP2 as the Reporter (AID 463106)
Chain of Ubiquitin carboxyl-terminal hydrolase 2 (Homo sapiens) (O75604 whole entry, looked up): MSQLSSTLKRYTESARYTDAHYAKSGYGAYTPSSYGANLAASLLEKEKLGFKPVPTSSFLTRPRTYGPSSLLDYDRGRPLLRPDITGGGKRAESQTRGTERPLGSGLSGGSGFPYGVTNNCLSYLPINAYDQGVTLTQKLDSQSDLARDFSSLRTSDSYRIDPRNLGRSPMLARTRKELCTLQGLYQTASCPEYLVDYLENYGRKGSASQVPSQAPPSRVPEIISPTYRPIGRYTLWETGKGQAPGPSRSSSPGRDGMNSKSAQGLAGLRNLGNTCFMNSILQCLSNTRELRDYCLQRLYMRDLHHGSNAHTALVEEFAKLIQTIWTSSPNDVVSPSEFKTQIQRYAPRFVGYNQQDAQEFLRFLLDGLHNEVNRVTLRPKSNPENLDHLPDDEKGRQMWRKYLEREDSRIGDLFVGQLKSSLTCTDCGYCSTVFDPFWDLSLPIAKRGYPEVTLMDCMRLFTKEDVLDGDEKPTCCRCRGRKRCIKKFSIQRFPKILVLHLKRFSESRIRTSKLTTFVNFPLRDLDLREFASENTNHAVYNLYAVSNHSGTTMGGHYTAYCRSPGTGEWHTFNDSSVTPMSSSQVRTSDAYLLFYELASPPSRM
Outline: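 USP2 core (10 nM final) was preincubated with compound 30 min at RT in pH 8.0 Tris/CaCl2/beta-ME/CHAPS buffer. Ub-CHOP2 and reporter substrate (25 nM final each) were then added, with fluorescence (Ex 485/Em 531) read after 60 min. Data were normalized to NEM full inhibition and fitted to concentration-response curves.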

[10] = target: DNA polymerase III PolC-type (Bacillus subtilis (strain 168)) (UniProt P13267); assay: qHTS Validation Assay for the Inhibitors of DNA Replication in Gram-Positive Bacteria (AID 485295); further: potency means the concentration at half of the fitted maximal effect
Chain of DNA polymerase III PolC-type (Bacillus subtilis (strain 168)) (P13267 whole entry, looked up): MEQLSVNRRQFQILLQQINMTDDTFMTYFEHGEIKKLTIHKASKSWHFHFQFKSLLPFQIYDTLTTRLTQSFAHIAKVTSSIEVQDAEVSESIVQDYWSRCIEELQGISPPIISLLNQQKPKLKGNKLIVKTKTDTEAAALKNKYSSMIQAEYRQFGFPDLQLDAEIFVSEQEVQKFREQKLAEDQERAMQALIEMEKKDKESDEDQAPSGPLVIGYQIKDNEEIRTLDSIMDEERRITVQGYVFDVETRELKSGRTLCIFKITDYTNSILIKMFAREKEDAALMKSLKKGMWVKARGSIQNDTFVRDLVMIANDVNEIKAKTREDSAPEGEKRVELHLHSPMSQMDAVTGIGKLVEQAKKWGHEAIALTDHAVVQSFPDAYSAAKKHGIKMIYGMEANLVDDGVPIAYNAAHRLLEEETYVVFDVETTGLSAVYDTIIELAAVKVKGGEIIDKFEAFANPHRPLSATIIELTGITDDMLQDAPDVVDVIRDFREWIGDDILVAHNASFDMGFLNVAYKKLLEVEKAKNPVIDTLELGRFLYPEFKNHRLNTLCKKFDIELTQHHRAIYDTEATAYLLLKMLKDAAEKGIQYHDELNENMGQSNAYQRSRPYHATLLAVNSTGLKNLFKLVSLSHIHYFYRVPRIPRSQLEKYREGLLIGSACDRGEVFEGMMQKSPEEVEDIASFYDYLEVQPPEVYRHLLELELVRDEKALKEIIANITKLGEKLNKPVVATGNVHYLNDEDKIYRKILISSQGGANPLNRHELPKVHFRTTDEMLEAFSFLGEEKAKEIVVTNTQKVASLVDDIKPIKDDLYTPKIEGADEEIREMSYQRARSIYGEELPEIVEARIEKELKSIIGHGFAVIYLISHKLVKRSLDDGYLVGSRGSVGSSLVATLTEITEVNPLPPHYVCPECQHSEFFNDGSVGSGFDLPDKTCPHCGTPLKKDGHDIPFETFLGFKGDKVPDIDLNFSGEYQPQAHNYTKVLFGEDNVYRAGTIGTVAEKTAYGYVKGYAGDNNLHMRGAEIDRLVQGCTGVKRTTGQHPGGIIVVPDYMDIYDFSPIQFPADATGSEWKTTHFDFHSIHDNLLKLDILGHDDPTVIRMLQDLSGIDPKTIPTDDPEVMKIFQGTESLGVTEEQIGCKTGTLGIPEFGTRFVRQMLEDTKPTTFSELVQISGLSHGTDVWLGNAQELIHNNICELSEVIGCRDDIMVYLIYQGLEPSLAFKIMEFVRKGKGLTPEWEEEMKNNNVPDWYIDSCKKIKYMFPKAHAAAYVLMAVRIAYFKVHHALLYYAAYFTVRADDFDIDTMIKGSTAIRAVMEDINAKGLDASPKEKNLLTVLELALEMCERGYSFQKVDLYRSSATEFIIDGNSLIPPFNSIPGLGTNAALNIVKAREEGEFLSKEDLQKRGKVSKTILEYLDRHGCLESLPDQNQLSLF
Outline: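 Primed replication of single-stranded M13Gori by a four-protein B. subtilis holoenzyme is measured at room temperature. Double-stranded product is quantified by PicoGreen fluorescence after an EDTA stop; inhibition is scaled between DMSO and EDTA controls.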

[11] = target: Tumor susceptibility gene 101 protein (Homo sapiens) (UniProt Q99816); assay: qHTS Validation Assay for Iinhibitors of HIV-1 Budding by Blocking the Interaction of PTAP/TSG101 (AID 485342; calls by dose curve)
Chain of Tumor susceptibility gene 101 protein (Homo sapiens) (Q99816 whole entry, looked up, the tested form may be a part): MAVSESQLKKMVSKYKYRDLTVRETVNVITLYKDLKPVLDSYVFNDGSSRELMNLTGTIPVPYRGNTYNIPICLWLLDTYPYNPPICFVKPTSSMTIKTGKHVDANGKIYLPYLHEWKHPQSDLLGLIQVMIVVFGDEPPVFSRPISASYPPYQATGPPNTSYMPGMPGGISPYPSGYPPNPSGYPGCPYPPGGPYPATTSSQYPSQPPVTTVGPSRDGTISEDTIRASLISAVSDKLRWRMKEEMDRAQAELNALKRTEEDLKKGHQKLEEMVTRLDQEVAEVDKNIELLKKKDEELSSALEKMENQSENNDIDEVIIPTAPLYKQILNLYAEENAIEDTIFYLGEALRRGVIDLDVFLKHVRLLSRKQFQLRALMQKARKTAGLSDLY
Outline: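 Fluorescence anisotropy measured PTAP-Tsg101 interaction. Final concentrations were 10 uM protein domain and 50 nM labeled peptide, equilibrated 20 min at room temperature.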

[12] = target: Beta-2 adrenergic receptor (Homo sapiens) (UniProt P07550); assay: qHTS validation assay of beta-arrestin-biased ligands of beta2-adrenergic receptor (AID 485366)
Chain of Beta-2 adrenergic receptor (Homo sapiens) (P07550 whole entry, looked up): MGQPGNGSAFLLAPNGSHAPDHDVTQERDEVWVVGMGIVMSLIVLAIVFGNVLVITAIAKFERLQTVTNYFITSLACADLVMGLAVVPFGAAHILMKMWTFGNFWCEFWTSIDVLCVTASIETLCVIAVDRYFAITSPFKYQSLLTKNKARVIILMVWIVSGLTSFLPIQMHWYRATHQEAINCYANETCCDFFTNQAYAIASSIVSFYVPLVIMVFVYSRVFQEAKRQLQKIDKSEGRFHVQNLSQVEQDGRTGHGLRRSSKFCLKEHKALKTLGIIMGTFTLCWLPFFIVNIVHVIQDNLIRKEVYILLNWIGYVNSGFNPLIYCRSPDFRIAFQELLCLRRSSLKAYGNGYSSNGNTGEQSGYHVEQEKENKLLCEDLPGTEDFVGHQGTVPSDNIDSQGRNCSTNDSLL
Outline: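 Tango cells (recombinant beta2-AR with recombinant beta-arrestin; recruitment releases tTA driving luciferase) were treated with compounds titrated up to 46 microM for 18 hr at 37 degrees C. Luminescence gave %Activity, and concentration-response curves were curve-classified.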

[13] = target: ATP-dependent 6-phosphofructokinase (Trypanosoma brucei brucei) (UniProt O15648); assay: qHTS Validation Assay to Find Inhibitors of T. brucei phosphofructokinase (AID 485368); further: potency means the concentration at half of the fitted maximal effect
Chain of ATP-dependent 6-phosphofructokinase (Trypanosoma brucei brucei) (O15648 whole entry, looked up): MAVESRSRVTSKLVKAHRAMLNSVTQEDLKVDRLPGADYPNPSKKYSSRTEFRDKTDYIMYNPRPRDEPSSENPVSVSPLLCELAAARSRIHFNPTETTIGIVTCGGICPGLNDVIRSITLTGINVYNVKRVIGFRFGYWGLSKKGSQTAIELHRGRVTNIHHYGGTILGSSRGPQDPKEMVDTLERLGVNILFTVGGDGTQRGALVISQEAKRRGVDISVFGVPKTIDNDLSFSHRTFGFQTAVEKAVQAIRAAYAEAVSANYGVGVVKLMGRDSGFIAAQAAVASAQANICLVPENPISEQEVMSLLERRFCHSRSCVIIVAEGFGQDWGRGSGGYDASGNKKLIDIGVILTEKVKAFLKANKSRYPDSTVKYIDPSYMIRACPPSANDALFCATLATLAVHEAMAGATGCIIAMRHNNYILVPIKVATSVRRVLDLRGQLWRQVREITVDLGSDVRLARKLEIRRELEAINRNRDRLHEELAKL
Outline: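 Compounds (up to 57 uM, titration series) were pinned into substrate buffer, then 1.25 nM PFK added; after 45 min at room temperature, ADP product was quantified by ADP-Glo luminescence and concentration-response curves fitted.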

[14] = Quantitative high throughput screen for delayed death inhibitors of the malarial parasite plastid, 48 hour incubation (AID 488752); further: nearly all actives have a fitted effect of over 65% in size; further: potency means the concentration at half of the fitted maximal effect
Outline: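 Readout is firefly luciferase luminescence from a reporter integrated into the parasite genome, with lower signal taken as inhibited growth. Infected red cells (0.1% parasitemia, 2% hematocrit final) are cultured with compound for one 48 h cycle at 37 C.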

[15] = target: RecQ-like DNA helicase BLM (Homo sapiens) (UniProt P54132); assay: qHTS Validation Assay for Inhibitors of Bloom's syndrome helicase (BLM) (AID 2364)
Outline: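 50 nM BLM preincubated 15 min at room temperature with compound in pH 8.0 Tris buffer containing 2.5 ug/ml poly(dI-dC); started with 200 nM TAMRA/BHQ-2 forked duplex and 2 mM ATP (final). Unwinding read as TAMRA fluorescence increase, two reads 2 h apart.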

[16] = Quantitative high throughput screen for delayed death inhibitors of the malarial parasite plastid, 96 hour incubation (AID 488745); further: nearly all actives have a fitted effect of over 70% in size; further: potency means the concentration at half of the fitted maximal effect
Outline: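 Infected erythrocytes were added to compound in Albumax-supplemented RPMI 1640 at 0.1% parasitemia and 2% hematocrit (final), incubated 96 h at 37 C under 5% CO2, then luciferase reagent was added and luminescence measured.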

[17] = qHTS Validation Assay to Find Inhibitors of Chronic Active B-Cell Receptor Signaling (AID 485345; active means well fitted curve in the direction sought with a large enough effect in the main read-out, with a control signal flat, not every such curve was filed as active; further: potency means the concentration at half of the fitted maximal effect)
Outline: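 TMD8 ABC-DLBCL cells stably carrying doxycycline-inducible IkappaBalpha–green luciferase fusion plus unfused red luciferase; compounds 46 uM to 3 nM, 4 h at 37C with doxycycline. Corrected green/red luminescence ratio normalized to 10 uM MG-132 and basal cell wells; curves fitted.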

Row | SMILES | outcome [1] | Potency [2] | Potency [3] | Potency [4] | Potency [5] | Potency [6] | Potency [7] | Potency [8] | Potency [9] | Potency [10] | outcome [11] | outcome [12] | Potency [13] | Potency [14] | Potency [15] | Potency [16] | Potency [17]
1 | CC(N)Cc1c[nH]c2ccc(O)cc12 (stereo not drawn) | inactive | inactive | inactive | inactive | inactive | inactive | inactive | inactive | inactive | inactive | inactive | inactive | inactive | inactive | – | – | –
2 | CC(C)CC(NP(=O)(O)O[C@@H]1O[C@@H](C)[C@H](O)[C@@H](O)[C@H]1O)C(=O)NC(Cc1c[nH]c2ccccc12)C(=O)O (stereo partly drawn) | inactive | inactive | – | – | – | – | inactive | inactive | – | – | – | – | – | inactive | inactive | inactive | –
3 | O=P(O)(O)C(Cl)(Cl)P(=O)(O)O | inactive | inactive | – | – | – | – | inactive | inactive | – | – | – | – | – | inactive | inactive | inactive | –
4 | C[C@H](Cc1ccc2c(c1)OC(C(=O)O)(C(=O)O)O2)NC[C@H](O)c1cccc(Cl)c1 | inactive | inactive | inactive | inactive | inactive | – | inactive | inactive | inactive | inactive | – | – | – | inactive | inactive | inactive | inactive
5 | C[N+](C)(C)CC#CCOC(=O)Nc1cccc(Cl)c1 | inactive | inactive | inactive | inactive | inactive | inactive | inactive | inactive | inactive | inactive | inactive | inactive | inactive | – | – | – | –
6 | CNC(=O)OCC[N+](C)(C)C | inactive | inactive | – | – | – | – | inactive | inactive | – | – | – | – | – | inactive | inactive | – | –
7 | O=S1(=O)N(CCN2CC=C(c3c[nH]c4cc(F)ccc34)CC2)c2cccc3c2N1CCC3 | inactive | inactive | – | inactive | inactive | – | inactive | 14.1 µM (active) | inactive | inactive | inactive | inactive | – | 1.47 µM (active) | inactive | 0.465 µM (active) | inactive
8 | CCCN(CCC)CCc1ccc(O)c(O)c1 | inactive | inactive | inactive | inactive | inactive | – | inactive | inactive | inactive | inactive | – | inactive | – | inactive | inactive | inactive | –
9 | O=c1c2ccccc2[se]n1-c1ccccc1 | inactive | inactive | – | inactive | inactive | – | – | – | inactive | 4.74 µM (active) | inactive | inactive | 1.51 µM (active) | – | inactive | – | –
10 | CC(Cc1ccc(OCC(=O)O)cc1)NCC(O)c1cccc(Cl)c1 (stereo not drawn) | inactive | inactive | inactive | inactive | inactive | inactive | inactive | inactive | inactive | inactive | inactive | inactive | inactive | inactive | – | inactive | inactive
11 | CCCN(CCC)[C@@H]1CCc2cccc(O)c2C1 | inactive | inactive | – | inactive | inactive | inactive | inactive | inactive | inactive | inactive | – | inactive | inactive | – | inactive | – | inactive
12 | Oc1ccc2c3c1O[C@H]1c4oc5ccccc5c4C[C@@]4(O)C(C2)N(CC2CC2)CCC314 (stereo partly drawn) | inactive | inactive | inactive | inactive | – | – | 7.94 µM (active) | inactive | inactive | inactive | inactive | inactive | inactive | – | inactive | 7.38 µM (active) | inactive
13 | CCCN1CC[C@@H]2c3cc(O)ccc3CC[C@@H]21 | inactive | inactive | inactive | inactive | inactive | – | inactive | inactive | inactive | inactive | inactive | inactive | inactive | inactive | inactive | inactive | –
14 | C[C@]12Cc3cn4c(nc3C=C1CCC1C2CC[C@@]2(C)[C@H]1CC[C@@]2(O)C#N)nc1ccccc14 (stereo partly drawn) | inactive | inactive | inactive | inactive | inactive | inactive | inactive | 12.6 µM (active) | inactive | inactive | inactive | inactive | – | 3.7 µM (active) | – | – | 13 µM (active)
15 | O=[N+]([O-])c1cc(O)c(O)c([N+](=O)[O-])c1 | inactive | inactive | – | inactive | inactive | inactive | – | inactive | inactive | inactive | inactive | inactive | – | inactive | inactive | inactive | –
16 | COc1ccc2c(c1)C13CCCCC1C(C2)N(C)CC3 (stereo not drawn) | inactive | inactive | – | inactive | inactive | inactive | inactive | inactive | inactive | inactive | – | inactive | – | inactive | inactive | – | inactive
17 | Cc1[nH]c2ccc(O)cc2c1CCN | inactive | inactive | inactive | inactive | inactive | inactive | inactive | inactive | inactive | inactive | inactive | inactive | inactive | inactive | – | – | –
18 | NC(C(=O)O)c1cc(=O)[nH]o1 (stereo not drawn) | inactive | inactive | – | inactive | inactive | – | inactive | inactive | inactive | inactive | – | inactive | inactive | inactive | inactive | – | –
19 | CN1C2CCC1CC(OC(c1ccccc1)c1ccc(Cl)cc1)C2 (stereo not drawn) | inactive | inactive | – | – | – | – | 8.91 µM (active) | – | – | – | – | – | – | 6.57 µM (active) | inactive | 0.147 µM (active) | –
20 | NNC(N)=O | inactive | inactive | – | inactive | inactive | inactive | inactive | inactive | inactive | inactive | inactive | inactive | inactive | inactive | inactive | inactive | inactive
